Screening results deposited in PubChem BioAssay by several laboratories.
Compounds with a hit are over-represented: about 4.8% of the library has one in this group of screens.
Beta apoptosis: beta cell apoptosis inhibition | INS-1E cytokine-induced death, ATP luminescence, 48 h; percent of positive-control rescue, neutral wells zero | protection from apoptosis, % (concentration not given with the values) | 0.8% of 300,000 active | AID 435005;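 active means Every replicate reaches about 75%, or at least half do and their mean reaches it too, limit read from the data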;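 further: higher means more ATP so stronger rescue from cytokine killing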
Calb FLC: C. albicans growth modulation with fluconazole | C. albicans CaCi-2 (fluconazole-resistant clinical isolate) + fluconazole, Alamar Blue growth, 48 h | 0.57% of 300,000 active | growth inhibition, % (concentration not given with the values);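 active means growth inhibition above about 58% in most replicates, limit read from the data, passing the limit was not always enough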;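 further: all wells also contain fluconazole at 8 µg/ml as a sub-toxic cotreatment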
Mdm2-MdmX inh: inhibitors of human Mdm2/MdmX interaction; SaOS-2 split-luciferase Mdm2/MdmX complementation, luminescence; 3% of 330,000 active; inhibition, % at 8 µM;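 active means inhibition of at least 50% at 8 µM in the primary screen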
CSC inhib: cancer stem cell inhibition | cancer stem cell-like cells viability, luminescence | inhibition, % at 7.5 µM | 1.1% of 300,000 active | AID 2717; in the data active means inhibition above about 75%; tested in HMLE shEcad cells
MPTP inh: permeability transition pore inhibition | isolated mouse mitochondria, Ca2+ swelling absorbance, 30 min | AID 602449 | inhibition, % at 10 µM | 1.4% of 360,000 active;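 active means inhibition of 50% or more, scaled per plate between neutral and stimulator controls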
Mdm2-MdmX conf: human Mdm2/MdmX binding inhibition, confirmed; AID 489028; 55% of 10,000 active; inhibition, % at 8 µM; luminescent assay; shares compounds with Mdm2-MdmX inh; in the data active means inhibition above about 40%
FLuc counter: counter-screen for Mdm2/MdmX inhibitors: full-length luciferase | 77% of 6,200 active | SaOS-2 full-length luciferase counterscreen, luminescence | AID 504607 | inhibition, % at 8 µM | shares compounds with Mdm2-MdmX inh;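 active means mean inhibition at 8 µM reaching about 37%, which flags the compound as non-specific, limit read from the data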;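 further: p53-null SaOS-2 cells with luciferase driven by a doxycycline-inducible promoter; compound on cells about two nights before reading with doxycycline added after day one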
Numbers stand for hits; i = inactive; ? = inconclusive; nt = no result shown.

SMILES	Beta apoptosis	Calb FLC	Mdm2-MdmX inh	CSC inhib	MPTP inh	Mdm2-MdmX conf	FLuc counter
COc1ccc(Cc2nc3c4c(ncn3n2)Oc2c(ccc3ccccc23)C4c2ccc(OC)c(OC)c2)cc1 (stereo unspecified)	i	i	i	i	i	nt	nt
COc1ccc(/C=C2\SC(=S)N(CCCCCC(=O)Nc3cc(C)on3)C2=O)cc1OC	i	i	66	i	i	i	nt
CC1CC(C)CN(S(=O)(=O)c2ccc(F)c(C(=O)Nc3ccc(Cl)cc3F)c2)C1 (stereo unspecified)	nt	i	52.4	nt	i	i	nt
FC(F)(F)c1cc(N2CCNCC2)c2ccccc2n1	i	i	i	i	i	nt	nt
CNC(=O)C1CCC(=O)N1Cc1c[nH]c2ccccc12 (stereo unspecified)	nt	nt	nt	nt	i	nt	nt
Cc1cccc(C)c1Oc1nc(-c2ccccc2)ncc1S(=O)(=O)c1ccccc1	i	i	52	i	i	i	nt
CCC[C@H]1NC(=O)[C@H](C)N(C)C(=O)C(C)(C)C(=O)C(C)NC(=O)[C@H](Cc2ccc(OC)cc2)N(C)C(=O)[C@H](C(C)C)N(C)C(=O)CNC(=O)[C@H](CC(C)C)N(C)C(=O)CNC(=O)[C@H]([C@@H](C)CC)OC(=O)[C@H]1C (stereo partly specified)	nt	nt	94	nt	nt	91	i
COC(=O)[C@@H]1CCCN1Cc1nc(Cc2ccc(OC)c(OC)c2)no1	i	i	i	i	i	nt	nt
O=C(NCCC1=CCCCC1)c1c(O)nc2sccn2c1=O	i	i	79.9	i	i	57.2	67.5
O=c1[nH][nH]c2c1[C@H](CCc1cccc(Cl)c1)O[C@H](CCc1ccccc1)C2	nt	nt	nt	nt	i	nt	nt
O=C(Nc1nccs1)c1ccc(Br)s1	i	i	i	i	i	nt	nt
Cc1cc(C)c2c3c(sc2n1)C(c1cccc(F)c1)C(C#N)=C(N)O3 (stereo unspecified)	i	i	79	i	i	i	nt
FC(F)Oc1ccc(NC(=S)NC2CCCCCCC2)cc1	i	i	i	nt	i	nt	nt
CC(C)CCn1c(Sc2nc3ccccc3o2)nc2c1c(=O)[nH]c(=O)n2C	i	i	61	i	i	46	41
COc1cc(C2C(C#N)=C(N)Oc3cc(O)ccc32)cc2c1OCO2 (stereo unspecified)	i	i	57.4	i	i	55.8	59.3
CCCCc1ccc(NC(=S)N2CCC(O)CC2)cc1	i	i	i	i	i	nt	nt
O=C(c1ccco1)N(Cc1ccc2c(c1)OCO2)Cc1cc2cc3c(cc2[nH]c1=O)OCO3	i	i	60	i	i	i	nt
CCCCN(CCCC)c1nc(-c2ccncc2)nc2ccccc12	nt	i	56	101	i	i	nt
O=C(CCCCn1c(=O)c2ccccc2n(Cc2ccc(F)cc2Cl)c1=O)NCc1ccco1	i	i	54	i	i	i	nt
Cc1nnc2ccc(-c3cccc(NS(=O)(=O)c4ccccc4[N+](=O)[O-])c3)nn12	i	i	56.2	i	i	54.6	82.0
CC1(C)OC(=CC=Nc2ccc(Cl)cc2)OC1(C)C	nt	i	i	i	i	nt	nt
CCCCCCN1CCN(C2CN(Cc3cn(Cc4cccc(C(F)(F)F)c4)nn3)S(=O)(=O)C2)CC1 (stereo unspecified)	nt	nt	nt	nt	i	nt	nt
Nc1nc(-c2ccc(Cl)cc2)nc(-c2ccc(Cl)cc2)n1	i	i	57	i	i	40	61
COc1ccc(-c2cn[nH]c2-c2ccc(OCc3ccccc3)cc2O)cc1	i	i	78	102	i	77	55
COc1ccc(Nc2ncnc3sccc23)cc1OC	i	nt	i	i	i	nt	nt
SMILES	Beta apoptosis	Calb FLC	Mdm2-MdmX inh	CSC inhib	MPTP inh	Mdm2-MdmX conf	FLuc counter
NC(=O)c1cccc(-c2ccnc3c2CC(C(=O)Nc2cccc(Oc4ccccc4)c2)O3)c1 (stereo unspecified)	nt	nt	nt	nt	i	nt	nt
CC(CCc1ccccc1)NC(=O)COC(=O)c1ccc(S(C)(=O)=O)c([N+](=O)[O-])c1 (stereo unspecified)	i	i	81	i	i	83	55
O=C(N/N=C/c1cc(Br)c(Br)s1)c1ccncc1	85	i	51	i	i	i	nt
Cc1ccc(OCCn2cnc3c(N)ncnc32)cc1	i	i	72	i	i	i	nt
CCn1c(=O)c([N+](=O)[O-])c(Cl)c2ccccc21	77	i	99	?	i	97	55
O=C(CN1CCCC1)Nc1ccc(-c2nc3cc(NC(=O)CN4CCCC4)ccc3o2)cc1	i	?	92	i	i	64	52
CCOc1ccc(C2=Nn3c(nnc3-c3ccccc3)SC2)cc1Cl	i	i	i	i	i	nt	nt
COc1ccc(Cl)cc1S(=O)(=O)N1CCC(C(=O)NC2CC2)CC1	i	i	i	i	i	nt	nt
O=C(Nc1nc(-c2ccccc2)c(-c2ccccc2)s1)c1ccc(S(=O)(=O)N2CCCC2)cc1	i	i	59	i	i	i	nt
Cc1cc(/C=N/NC(N)=S)c(C)n1-c1ccc(Cl)cc1	i	i	i	i	i	nt	nt
CCOC(=O)c1cnc(-n2nc(C)cc2C)nc1Nc1ccc(N(C)C)cc1	108.7	i	71.4	i	i	47.5	61.3
C=C1C(=O)O[C@@]23[C@H]1CC[C@@H](C)[C@@H]2CC[C@@]1(C)O[C@@H]31	i	nt	71.0	i	i	i	i
CN1CCN(c2ccc(Cl)cc2NC(=O)c2cc(=O)[nH]c3ccccc23)CC1	i	nt	i	i	i	nt	nt
CC1CCCN(c2ccc([N+](=O)[O-])cc2C(=O)c2ccccc2)C1 (stereo unspecified)	i	i	65	i	i	55	99
Cc1ccc(S(=O)(=O)Nc2ccc3c(c2)C(=O)N([C@H](C)CO)C[C@H](C)[C@@H](CN(C)Cc2ccc(-c4ccccc4)cc2)O3)cc1	i	nt	77	i	i	i	nt
COc1ccc(C(=O)c2sc(Nc3ccccc3)nc2C)cc1	nt	i	i	nt	i	nt	nt
COc1ccc(Br)c(Cn2c(C)c(C(=O)NCc3ccccc3C(F)(F)F)sc2=O)c1	nt	nt	nt	nt	i	nt	nt
COc1cc(NC(=O)COC(=O)CNC(=O)C2CCCCC2)cc(OC)c1	i	nt	i	nt	i	nt	nt
CCN(CC)CCCCN1c2ccccc2Sc2ccccc21	i	i	59	i	i	i	nt
O=c1c(Cl)c(NCc2ccco2)cnn1C12CC3CC(CC(C3)C1)C2	i	i	i	i	i	nt	nt
CCOc1ccc(C(=O)NC(=S)Nc2ncccc2C)cc1[N+](=O)[O-]	i	i	78	i	i	i	nt
C=C(C)[C@@H]1CC[C@]2(C(=O)O)CC[C@]3(C)C(CCC4[C@@]5(C)CC[C@H](O)C(C)(C)C5CC[C@]43C)C12 (stereo partly specified)	i	i	94	94	i	i	nt
O=c1c(Cl)nc2cc(Cl)ccc2n1CCNc1ncc(C(F)(F)F)cc1Cl	i	i	97	i	i	43	i
Cn1c(=O)[nH]c(=O)c2c1nc(N/N=C/c1cccnc1)n2Cc1ccc(Cl)cc1	i	i	62.4	i	i	i	nt
CCOC(=O)N1CCN(Cc2cc(Cl)c3cccnc3c2O)CC1	103	116	64	i	nt	51	38
COc1ccc(NS(=O)(=O)c2cc(NC(=O)c3sccc3C)ccc2N2CCOCC2)cc1	i	i	57.3	i	i	64.3	64.1
